Screening results (PubChem BioAssay)
A selection: hits, their analogues and other compounds. The true share with any hit is near 2.5%.
697 NFkB inh: lowers PMA/ionomycin-induced NF-kB signal in 697 B cells; 697 B-cell NF-kB luciferase reporter, 16 h; inhibition, % at 4 µM; hit rate 0.33% among 330,000; AID 435022; in the data active = inhibition above about 35%
TMEM16A inh: mouse TMEM16A channel inhibition, primary screen; hit rate 1.2% among 310,000; HEK293 TMEM16A/YFP iodide influx fluorescence, ionomycin; normalized B-score (activity score, 25-100; higher = stronger inhibition) at 10 µM; Q8BHY3;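 active = ratio plate-corrected score three or more library SD toward inhibition, starting fluorescence score within five deviations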;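 also: score derived from kinetic fluorescence span divided by baseline fluorescence per well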
Target sequence (Q8BHY3 whole entry, looked up): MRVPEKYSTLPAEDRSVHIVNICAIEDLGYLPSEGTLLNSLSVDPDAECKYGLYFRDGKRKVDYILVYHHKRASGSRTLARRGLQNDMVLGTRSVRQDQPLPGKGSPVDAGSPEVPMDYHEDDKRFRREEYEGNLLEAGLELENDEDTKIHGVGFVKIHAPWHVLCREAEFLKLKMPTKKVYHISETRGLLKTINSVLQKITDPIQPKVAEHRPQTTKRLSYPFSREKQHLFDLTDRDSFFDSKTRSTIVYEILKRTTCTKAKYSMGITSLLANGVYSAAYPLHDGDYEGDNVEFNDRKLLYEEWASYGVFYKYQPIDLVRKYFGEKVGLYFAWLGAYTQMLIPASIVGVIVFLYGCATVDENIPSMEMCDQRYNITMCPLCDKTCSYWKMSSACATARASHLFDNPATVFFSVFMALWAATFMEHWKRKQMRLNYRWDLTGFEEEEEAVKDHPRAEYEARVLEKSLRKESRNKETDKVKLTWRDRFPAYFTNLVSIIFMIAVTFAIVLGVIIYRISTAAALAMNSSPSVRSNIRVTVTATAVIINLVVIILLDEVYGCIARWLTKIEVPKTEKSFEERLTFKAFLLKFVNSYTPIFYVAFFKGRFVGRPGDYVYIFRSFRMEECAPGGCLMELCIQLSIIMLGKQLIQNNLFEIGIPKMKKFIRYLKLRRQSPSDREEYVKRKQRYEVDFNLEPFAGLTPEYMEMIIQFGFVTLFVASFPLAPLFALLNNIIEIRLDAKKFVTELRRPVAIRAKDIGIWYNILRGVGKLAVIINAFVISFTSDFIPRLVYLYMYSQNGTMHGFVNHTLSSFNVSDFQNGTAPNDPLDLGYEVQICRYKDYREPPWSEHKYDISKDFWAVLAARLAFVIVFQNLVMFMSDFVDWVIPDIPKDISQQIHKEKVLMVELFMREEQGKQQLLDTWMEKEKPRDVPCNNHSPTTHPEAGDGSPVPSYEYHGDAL
aSyn UTR inh: MLPCN primary screen, SNCA 5' untranslated region; alpha-synuclein 5'UTR reporter, inhibitor activity; inhibition, % (tested at 7.5 µM); hit rate 0.82% among 300,000; in the data active = inhibition above about 60%;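 also: H4 neuroglioblastoma cells stably carrying SNCA 5'UTR luciferase fusion; 0% = DMSO wells and 100% = positive control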
Jurkat NFkB inh: lowers PMA/ionomycin-induced NF-kB signal in Jurkat cells; PMA/ionomycin-induced NF-kB luciferase reporter, luminescence; inhibition, % at 4 µM; hit rate 0.53% among 330,000; AID 435003; in the data active = inhibition above about 50%
KLF5 inh: inhibitors of KLF5 expression | hit rate 0.23% among 290,000 | DLD-1 KLF5 promoter-luciferase reporter, luminescence | inhibition, % at 5 µM;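 active = inhibition above a per-plate limit of that plate's mean compound inhibition plus 3 SD, cut at about 60% in these data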;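 also: 0% = DMSO wells and 100% = LY294002 at 200 µM; higher means less KLF5 promoter-driven luciferase light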
ANO1 activ: activates or potentiates the mouse TMEM16A chloride channel. Q8BHY3. B-score at 10 µM. hit rate 0.3% among 340,000. HEK293 TMEM16A/YFP-H148Q/I152L, iodide quench fluorescence; active compounds read low. AID 623877;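 active = fluorescence-ratio B-score plate-corrected deviation score at least 3 library SD below zero, with starting fluorescence score within 5 deviations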;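 also: channel opened by trigger with iodide after compound preincubation; score built on the fluorescence ratio of max minus min over baseline; more negative score means more quench and so TMEM16A activation or potentiation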
KLF5 inh confirm: KLF5 inhibition, confirmation assay; shares compounds with KLF5 inh; DLD-1 KLF5 promoter firefly luciferase reporter, luminescence; inhibition, % at 4 µM; hit rate 79% among 610; AID 1834;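 active = inhibition above a set limit taken from the earlier primary screen, cut at about 63% in these data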;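 also: 0% = DMSO wells and 100% = LY294002 at 200 µM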
IEC-6 tox: counter-screen for KLF5 inhibitors: cytotoxicity in rat IEC-6 cells; shares compounds with KLF5 inh; IEC-6 rat intestinal cells, viability luminescence; inhibition, % at 4 µM; hit rate 56% among 610; AID 1905; in the data active = inhibition above about 23%;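 also: cells exposed to compounds for 48 hours before viability read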
An asterisk follows results filed as active.

Nc1ccc(C(=O)n2c3ccccc3c3ccccc32)cc1 was read as 697 NFkB inh 27, TMEM16A inh inactive, aSyn UTR inh 117*, Jurkat NFkB inh 45, KLF5 inh 79*, ANO1 activ inactive, KLF5 inh confirm 85* and IEC-6 tox 60*.
For CCN(C(=O)COC(=O)c1cc(=O)c2ccccc2o1)c1c(N)n(Cc2ccccc2)c(=O)[nH]c1=O the results were 697 NFkB inh 6, TMEM16A inh inactive, aSyn UTR inh -13, Jurkat NFkB inh -1 and ANO1 activ inactive.
`CCN(CC(=O)NCc1ccc(Cl)cc1)C(=O)COc1cccc(Cl)c1` gave 697 NFkB inh 23, TMEM16A inh inactive, aSyn UTR inh 3, Jurkat NFkB inh 3 and ANO1 activ inactive.
COc1cc(C(=O)Nc2sc3c(c2C(=O)O)CCC(C)C3)cc(OC)c1OC (stereo unspecified) was read as 697 NFkB inh 6, TMEM16A inh inactive, aSyn UTR inh 56, Jurkat NFkB inh 6, KLF5 inh 74*, ANO1 activ inactive, KLF5 inh confirm 20 and IEC-6 tox 5.
Screening Cc1cnc(NC(=O)CCCc2nc3ccccc3s2)s1 returned 697 NFkB inh 24, TMEM16A inh inactive, aSyn UTR inh 30, Jurkat NFkB inh 34, KLF5 inh -4 and ANO1 activ inactive.
Fc1ccc(N2CCN(Cc3nnc(-c4ccccc4)o3)CC2)cc1 was read as 697 NFkB inh -15, TMEM16A inh inactive, aSyn UTR inh -22, Jurkat NFkB inh 6, KLF5 inh 9 and ANO1 activ inactive.
Screening O=S(=O)(Nc1cccc(-c2ccc3nncn3n2)c1)c1cccc(F)c1 returned 697 NFkB inh 9, TMEM16A inh inactive, aSyn UTR inh 23, Jurkat NFkB inh 1 and ANO1 activ inactive.
Screening O=[N+]([O-])c1ccc(N=Nc2c(Cl)cc(O)cc2Cl)cc1 returned TMEM16A inh 100*, aSyn UTR inh inconclusive, KLF5 inh 33, ANO1 activ -5.2*, KLF5 inh confirm 58 and IEC-6 tox 22*.
Screening Cc1ccc(NC(=O)CCC(=O)N/N=C/c2ccc([N+](=O)[O-])o2)cc1C returned 697 NFkB inh 18, TMEM16A inh inactive, aSyn UTR inh -2, Jurkat NFkB inh 4, KLF5 inh 9 and ANO1 activ inactive.
Oc1c(CN2CCN(c3ccccc3)CC2)cc(Br)c2cccnc12 was read as TMEM16A inh inactive, aSyn UTR inh 85*, KLF5 inh 52, ANO1 activ inactive, KLF5 inh confirm 57 and IEC-6 tox 15.
CCN(CC)S(=O)(=O)c1cc(OC)ccc1N=Nc1ccc(O)c2ncccc12 was read as 697 NFkB inh 8, TMEM16A inh inactive, aSyn UTR inh inconclusive, Jurkat NFkB inh 16, KLF5 inh 87*, ANO1 activ inactive, KLF5 inh confirm 87* and IEC-6 tox 4.
COc1ccc(-n2c(=S)[nH]c3cc(C(=O)NCc4ccco4)ccc3c2=O)cc1OC was read as 697 NFkB inh 15, TMEM16A inh inactive, aSyn UTR inh 18, Jurkat NFkB inh 16, KLF5 inh -7 and ANO1 activ inactive.
`COc1ccc(OC)c(Nc2c3c(nc4ccccc24)CCC3)c1` gave 697 NFkB inh -38, TMEM16A inh inactive, aSyn UTR inh 106*, Jurkat NFkB inh 27, KLF5 inh 64*, ANO1 activ inactive, KLF5 inh confirm 111* and IEC-6 tox 63*.
CCCc1ccc(C(=O)O/N=C(\N)c2ccccn2)cc1 was read as 697 NFkB inh -94, TMEM16A inh inactive, aSyn UTR inh 72*, Jurkat NFkB inh 7, KLF5 inh 102*, ANO1 activ inactive, KLF5 inh confirm 97* and IEC-6 tox 4.
`COC(=O)c1cc(C(=O)N2CCN(c3ccccc3OC)CC2)cc([N+](=O)[O-])c1` gave 697 NFkB inh 24, TMEM16A inh inactive, aSyn UTR inh 44, Jurkat NFkB inh 41, KLF5 inh 74*, ANO1 activ inactive, KLF5 inh confirm 80* and IEC-6 tox 63*.
N/C(=N\OC(=O)c1ccc2ccccc2c1)c1ccccn1 was read as 697 NFkB inh -100, TMEM16A inh inactive, aSyn UTR inh 96*, Jurkat NFkB inh -46, KLF5 inh 86*, ANO1 activ inactive, KLF5 inh confirm -17 and IEC-6 tox 3.
`COc1ccc2[nH]c(C(=O)N/N=C/c3ccc(O)cc3O)cc2c1` gave 697 NFkB inh -39, TMEM16A inh inactive, aSyn UTR inh 53, Jurkat NFkB inh 36, KLF5 inh 84*, ANO1 activ inactive, KLF5 inh confirm 83* and IEC-6 tox 32*.
O=C(Nc1ccc(/C=C/c2nc3ccccc3o2)cc1)c1c(F)cccc1F was read as 697 NFkB inh -115, TMEM16A inh inactive, aSyn UTR inh -171, Jurkat NFkB inh -127, KLF5 inh -144 and ANO1 activ inactive.
`CCN(CC)S(=O)(=O)c1cccc(C(=O)N/N=C/c2ccc(O)c(O)c2O)c1` gave TMEM16A inh inactive, KLF5 inh -13 and ANO1 activ inactive.
For COc1ccc(NC(=O)C(NC(C)=O)C(=O)Nc2ccc(F)cc2)cc1 (stereo unspecified) the results were 697 NFkB inh 3, TMEM16A inh inactive, aSyn UTR inh 13, Jurkat NFkB inh 6, KLF5 inh -19 and ANO1 activ inactive.
For NS(=O)(=O)c1ccc(NC(=O)c2ccc(S(=O)(=O)N3CCc4ccccc43)cc2)cc1 the results were 697 NFkB inh 4, TMEM16A inh inactive, aSyn UTR inh -6, Jurkat NFkB inh -11, KLF5 inh -21 and ANO1 activ inactive.
COc1ccc2c(c1)sc(N)[n+]2Cc1cc(C)cc2cccnc12 was read as TMEM16A inh inactive, aSyn UTR inh 114*, KLF5 inh 69*, ANO1 activ inactive, KLF5 inh confirm 73* and IEC-6 tox 61*.
Screening COc1cccc(C(NC(C)=O)c2ccc3cccnc3c2O)c1 (stereo unspecified) returned 697 NFkB inh -21, TMEM16A inh inactive, aSyn UTR inh 72*, Jurkat NFkB inh 46, KLF5 inh 91*, ANO1 activ inactive, KLF5 inh confirm 97* and IEC-6 tox 81*.
For COc1ccccc1OCC(=O)NNC(=O)c1ccc2c(=O)n3c(nc2c1)CCC3 the results were 697 NFkB inh 7, TMEM16A inh inactive, aSyn UTR inh 1, Jurkat NFkB inh -3, KLF5 inh -15 and ANO1 activ inactive.
O=C(N/N=C/c1cc(Br)cc(Br)c1O)c1ccncc1 was read as 697 NFkB inh -2, TMEM16A inh inactive, aSyn UTR inh 36, Jurkat NFkB inh -2, KLF5 inh 78*, KLF5 inh confirm 88* and IEC-6 tox 40*.
`N/C(=N\OC(=O)c1ccc(Cl)cc1[N+](=O)[O-])c1ccccn1` gave 697 NFkB inh -160, TMEM16A inh inactive, aSyn UTR inh -165, Jurkat NFkB inh -133, KLF5 inh -111 and ANO1 activ inactive.
